TRHR PAM = TRH receptor (human) allosteric enhancement | enhancement, % at 2 µM | 0.66% of 360,000 active | TRHR cells, fluo-8 calcium fluorescence, EC20 TRH enhancement | AID 493056; in the data active means enhancement above about 30%; further: 0% is about no effect
Target sequence (P34981 whole entry, looked up): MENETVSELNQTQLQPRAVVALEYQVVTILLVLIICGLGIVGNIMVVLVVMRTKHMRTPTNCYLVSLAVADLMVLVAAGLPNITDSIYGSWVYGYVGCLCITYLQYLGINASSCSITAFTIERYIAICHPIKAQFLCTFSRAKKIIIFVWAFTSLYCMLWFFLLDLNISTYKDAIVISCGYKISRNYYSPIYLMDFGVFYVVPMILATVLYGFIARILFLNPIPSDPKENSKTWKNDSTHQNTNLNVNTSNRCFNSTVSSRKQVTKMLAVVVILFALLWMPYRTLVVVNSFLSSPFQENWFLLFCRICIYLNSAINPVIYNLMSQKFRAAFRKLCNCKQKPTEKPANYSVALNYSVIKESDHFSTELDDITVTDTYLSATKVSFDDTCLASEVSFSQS
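Enhancer read-out: after compound pinning and an initial kinetic agonist-mode read, an EC20 of TRH (10 nM final) was injected and fluo-8 calcium signal (Ex 480/Em 530) followed at 1 s/cycle for 100 cycles in TRHR-expressing cells.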
D1 antagonist = antagonists of human D1 dopamine receptor. HEK293 TREx D1 cells, calcium flux, dopamine EC80; active compounds read low. activity change, negative = inhibition, % at 10 µM. 3.2% of 360,000 active; in the data active means activity change below about -30%; further: on the % scale 0 is the no-effect control and ±100 the full control effect
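After overnight tetracycline induction at 30 C, force-coupled D1 HEK293 cells took up a no-wash calcium dye at room temperature. Compounds were added and monitored 180 s, and the response to EC80 dopamine was then recorded.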
D1 ag = human D1 receptor agonism; P21728; HEK293 T-REx D1 cells, calcium flux, agonist mode; activation, % at 2 µM; 1% of 360,000 active; AID 504660; further: 0% is about no effect
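Agonism was scored from calcium flux recorded over 180 s (1 read/s) after pintool compound addition, following a 10-cycle baseline. Cells were inducible force-coupled HEK293 TREx D1, plated overnight at 30 C and loaded with no-wash calcium dye.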
D1 PAM = human D1 dopamine receptor positive modulation. potentiation, % at 10 µM. HEK293 TREx D1 cells, calcium flux, dopamine EC20 potentiation. AID 504651. 0.036% of 360,000 active; in the data active means potentiation above about 30%; further: 0% is about no effect
TRHR agonist = agonists of human TRH receptor; P34981; AID 493084; activation, % at 2 µM; TRHR cells, calcium flux fluo-8, FDSS agonist mode; 0.18% of 360,000 active; further: 0% is about no effect
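Steps: seed TRHR cells overnight; add fluo-8 no-wash Ca dye, RT 30 min–1.5 h; record 10 s baseline; pin-transfer compounds; monitor fluorescence 1 cycle/s for the agonist window. Calcium increases flag candidate agonists.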
Active calls of the source: *. This is a sample that favours compounds with a hit; in the whole collection about 4.6% have one here. Unless noted, no stated cut-off is given here; in the data, active means activation above about 30%; inactive means the rest.

How did CC(=O)c1nn(-c2ccc(OC(F)(F)F)cc2)nc1Nc1ccc(Cl)cc1 do in these assays?
TRHR PAM: -3.6; D1 antagonist: 2.0; D1 ag: 8.3; D1 PAM: -1.8; TRHR agonist: 4.0

What do the screens show for `CCOC(=O)c1cc(C)n(CC2CCC(C(=O)Nc3cccc(C)c3)CC2)c1C` (stereo unspecified)?
TRHR PAM: 6.1; D1 antagonist: 9.1; D1 ag: -0.3; D1 PAM: 1.6; TRHR agonist: 0.3

Results for CCOc1ccc(C2CC(c3ccccc3C)n3ncnc3N2)cc1 (stereo unspecified) ?
TRHR PAM: -3.6; D1 antagonist: -40.2*; D1 ag: 14.2; TRHR agonist: -1.0

Results for CCc1ccc(C(=O)CSC2=C(C#N)C(c3ccco3)C(C(C)=O)=C(C)N2)cc1 (stereo unspecified) ?
TRHR PAM: -0.5; D1 antagonist: -33.5*; D1 ag: 2.3; D1 PAM: -10.2; TRHR agonist: 0.8

How did CCOC(=O)c1cccc(NC(=O)c2cc3c(Cl)nc4ccc(C)cc4c3s2)c1 do in these assays?
TRHR PAM: 8.1; D1 antagonist: 19.5; D1 ag: 4.6; D1 PAM: 0.5; TRHR agonist: -2.0

Results for CN(C)S(=O)(=O)c1ccc(C(=O)NCCSc2c(-c3ccc(Br)cc3)[nH]c3ccccc23)cc1 ?
TRHR PAM: -0.5; D1 antagonist: 9.7; D1 ag: 0.1; D1 PAM: -0.6; TRHR agonist: 0.1

Results for Cc1ccc(S(=O)(=O)NNC(=O)Nc2ccc(Cl)cc2)cc1 ?
TRHR PAM: -5.9; D1 antagonist: 4.1; D1 ag: 1.4; D1 PAM: -5.0; TRHR agonist: 0.2

What do the screens show for `CC1CN(CC(=O)N2CCc3[nH]c4ccccc4c3C2)CC(C)O1` (stereo unspecified)?
TRHR PAM: 1.5; D1 antagonist: -44.2*; D1 ag: 1.8; D1 PAM: 1.6; TRHR agonist: 0.1

What do the screens show for `O=C(CCc1nc2ccccc2[nH]c1=O)OCc1ccc(S(=O)(=O)N2CCOCC2)cc1`?
TRHR PAM: 35.6*; D1 antagonist: -6.8; D1 ag: 0.9; D1 PAM: 0.8; TRHR agonist: 0.4

Results for COc1cccc(C(=O)NCCS(=O)(=O)N2CCN(C(=O)c3ccco3)CC2)c1 ?
TRHR PAM: 5.2; D1 antagonist: 21.3; D1 ag: 1.3; D1 PAM: 1.1; TRHR agonist: -0.6

What do the screens show for `CC(=O)c1c(C)n(-c2cccc(Cl)c2)c2ccc(O)cc12`?
TRHR PAM: 3.1; D1 antagonist: -0.8; D1 ag: 0.5; D1 PAM: -3.0; TRHR agonist: -0.9

What do the screens show for `O=C(COC(=O)c1ccccc1NS(=O)(=O)c1cccs1)NC1CCCCC1`?
TRHR PAM: -1.2; D1 antagonist: -54.7*; D1 ag: 18.9; D1 PAM: -6.0; TRHR agonist: -0.7

How did COc1ccc(S(=O)(=O)c2c(O)c3ccc(C(=O)Nc4ccccc4Cl)cc3[nH]c2=O)cc1 do in these assays?
TRHR PAM: 31.8*; D1 antagonist: -2.5; D1 ag: 3.8; D1 PAM: -1.2; TRHR agonist: 0.7

Results for CN(CC1CCN(CCc2cccc(C(F)(F)F)c2)CC1)C(=O)c1ccc(F)cc1F ?
TRHR PAM: -0.6; D1 antagonist: 6.3; D1 ag: -1.0; D1 PAM: -0.1; TRHR agonist: -0.4

Results for Cc1ccccc1NC(=O)c1ccc(CN2CC(=O)N3CCCCC3C2=O)cc1 (stereo unspecified) ?
TRHR PAM: 1.6; D1 antagonist: -37.4*; D1 ag: 2.5; D1 PAM: -2.1; TRHR agonist: 0.1

What do the screens show for `COc1cc2c(cc1O)C(Cc1ccc(O)cc1)[N+](C)([O-])CC2` (stereo unspecified)?
TRHR PAM: 3.4; D1 antagonist: -38.0*; D1 ag: 1.6; D1 PAM: -6.2; TRHR agonist: 0.2

What do the screens show for `COc1cccc(-c2noc(C3CCCN(C(=O)CC(C)(C)C)C3)n2)c1` (stereo unspecified)?
TRHR PAM: 7.1; D1 antagonist: -66.8*; D1 ag: 2.4; D1 PAM: -6.5; TRHR agonist: -0.1

Results for COc1ccc(NC(=O)/C(C#N)=C\c2cc(C)n(-c3ccc(Oc4ccc([N+](=O)[O-])cn4)cc3)c2C)cc1 ?
TRHR PAM: -17.5; D1 antagonist: 9.0; D1 ag: 2.5; D1 PAM: 3.5; TRHR agonist: 0.9

Results for c1ccc(Oc2ccc(-c3ccnc4nc(N5CCOCC5)nn34)cc2)cc1 ?
TRHR PAM: 33.4*; D1 antagonist: 12.7; D1 ag: 6.3; D1 PAM: -2.5; TRHR agonist: -1.6

High-throughput results: PubChem, National Center for Advancing Translational Sciences (NCATS)
